Assay results: PubChem BioAssay (NCI)
The panel holds about 83,000 compounds, 20% with a hit somewhere; the sample as a whole holds those more often.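 Step 1: grow cells in 96-well plates. Step 2: add test compound at a single concentration. Step 3: incubate 48 h. Step 4: record percent growth.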 Calls of active or inactive are those of the source. How the source made its calls: active means growth percent below 10; inactive means the rest.

Experiments:
Assay in all cases: NCI-60 one-dose screen, 48 h (100 = growth as untreated, 0 = no growth, -100 = all killed)
[1] = test system: HCT-15 colon; settings: 10 µM unless noted
[2] = test system: HT29 colon; settings: 10 µM unless noted
[3] = test system: SNB-75 CNS; settings: 10 µM unless noted
[4] = test system: SNB-19 CNS; settings: 10 µM unless noted
[5] = test system: U251 CNS; settings: 10 µM unless noted
[6] = test system: PC-3 prostate; settings: 10 µM unless noted
[7] = test system: SK-MEL-5 melanoma; settings: 10 µM unless noted
[8] = test system: UACC-62 melanoma; settings: 10 µM unless noted
[9] = test system: LOX IMVI melanoma; settings: 10 µM unless noted
[10] = test system: SK-MEL-28 melanoma; settings: 10 µM unless noted
[11] = test system: SK-MEL-2 melanoma; settings: 10 µM unless noted
[12] = test system: EKVX NSCLC; settings: 10 µM
[13] = test system: SN12C renal; settings: 10 µM unless noted
[14] = test system: UO-31 renal; settings: 10 µM unless noted
[15] = test system: TK-10 renal; settings: 10 µM unless noted
[16] = test system: ACHN renal; settings: 10 µM unless noted
[17] = test system: CAKI-1 renal; settings: 10 µM unless noted
[18] = test system: A498 renal; settings: 10 µM unless noted
[19] = test system: CCRF-CEM leukemia; settings: 10 µM
[20] = test system: MOLT-4 leukemia; settings: 10 µM unless noted

Measured: growth

COc1ccc2sc(-n3nc4nc5n(c(=O)c4c3N)-c3ccccc3Sc3ccccc3-5)nc2c1
inactive: [1] 82.6% | [2] 73.6% | [3] 73.8% | [4] 79.7% | [5] 82.2% | [6] 48.7% | [7] 41.1% | [8] 64.1% | [9] 79.8% | [10] 92.6% | [11] 81.5% | [12] 42.1% | [13] 76.7% | [14] 31.8% | [15] 102% | [16] 72.3% | [17] 57.7% | [18] 117% | [19] 68.1% | [20] 49.4%

O=C1C(=O)c2ccccc2C(O)=C1CCCc1ccc(C2CCCC2)cc1
inactive: [1] 19.6% | [2] 34.7% | [3] 39.9% | [4] 40.9% | [5] 29.2% | [6] 35.6% | [7] 15.6% | [8] 40.7% | [10] 53.1% | [11] 33.2% | [12] 27% | [13] 49.5% | [14] 45.8% | [15] 36.7% | [16] 30.8% | [17] 67.8% | [18] 24.2% | [19] 24.4% | [20] 14.1%
active: [9] 1.77%

CCCCCCCCCCCCc1ccc([N+](CC)(CC)CC)cc1
active: [7] -75.5%
inactive: [1] 96% | [2] 39.3% | [3] 33.5% | [4] 31.7% | [5] 29.6% | [6] 25.1% | [8] 11.1% | [9] 32.9% | [10] 28.9% | [11] 42.7% | [12] 41% | [13] 33.5% | [14] 78.7% | [15] 67.1% | [16] 85% | [17] 88.7% | [18] 60% | [19] 33% | [20] 51.9%

Cc1ncc(C(=O)Nc2ccc(CN3CCN(C)CC3)c(C(F)(F)F)c2)cc1C#Cc1cnc(NC2CC2)c2ncccc12
active: [1] -91.9% | [2] -80.7% | [3] -96.5% | [4] -97.2% | [5] -95% | [6] -66.9% | [7] -98.5% | [8] -62.8% | [9] -81% | [10] -91.5% | [11] -27.3% | [12] -86% | [13] -85.3% | [14] -97% | [15] -92.2% | [16] -100% | [17] -0.579% | [18] -60.4% | [19] -43% | [20] -65.4%

NNC(=O)CNc1ccc2ccccc2c1
inactive: [1] 110% | [2] 106% | [3] 104% | [4] 109% | [5] 101% | [6] 98% | [7] 101% | [8] 98.8% | [9] 96% | [10] 125% | [11] 98.7% | [12] 105% | [13] 104% | [14] 70.9% | [15] 119% | [16] 101% | [17] 106% | [18] 107% | [19] 101% | [20] 83.6%

Cc1ccc(C(=O)Nc2ccc(CN3CCN(C)CC3)c(C(F)(F)F)c2)cc1C#Cc1cnc(N)c2ccc(C#N)cc12
active: [16] 9.19% | [19] 7.71% | [20] -8.2%
inactive: [1] 23.2% | [2] 10.5% | [3] 51.5% | [4] 63.3% | [5] 48.9% | [6] 51.7% | [7] 13.5% | [8] 25.4% | [9] 21% | [10] 12.9% | [11] 25.1% | [12] 53.4% | [13] 24.1% | [14] 14.3% | [15] 52.7% | [17] 33.6% | [18] 35.7%

C/C(=N\Nc1ccc(Cl)cn1)c1ccc2ccccc2n1
inactive: [1] 13.4% | [2] 16.3% | [3] 32.5% | [4] 24.7% | [6] 17.7% | [10] 17.5% | [11] 35.5% | [12] 11.1% | [13] 18% | [15] 56.3%
active: [5] 6.99% | [7] -45% | [8] -7.97% | [9] 2.73% | [14] 2.27% | [16] 8.37% | [17] 7.16% | [18] -15.7% | [19] 3.63% | [20] 3.63%

O=C1C(Cl)=C(Nc2ccc(Nc3ccccc3)c(NC3=C(Cl)C(=O)c4ccccc4C3=O)c2)C(=O)c2ccccc21
inactive: [1] 56.2% | [2] 66.4% | [3] 81.3% | [4] 52.3% | [5] 33.5% | [6] 48% | [7] 90.9% | [8] 39.4% | [9] 63.3% | [10] 113% | [11] 106% | [12] 65.8% | [13] 85% | [14] 57.3% | [15] 27.8% | [16] 34.4% | [17] 45.3% | [18] 53% | [19] 37.9% | [20] 37.3%

C[C@]12CC[C@H]3[C@@H](CC[C@H]4C[C@@H](O)CC[C@@]43C)[C@@H]1CC(=O)C2
inactive: [1] 100% | [2] 96.9% | [3] 98.2% | [4] 100% | [5] 97.6% | [6] 99.7% | [7] 111% | [8] 87.6% | [9] 102% | [10] 113% | [11] 103% | [12] 96.9% | [13] 101% | [14] 84.1% | [15] 94.2% | [16] 100% | [17] 87.6% | [20] 85.7%

O=C1/C(=N\c2cc(=O)[nH]n2S(=O)(=O)c2ccccc2)Nc2ccccc21
inactive: [1] 100% | [2] 109% | [3] 81.2% | [4] 99.8% | [5] 105% | [6] 87% | [7] 98.6% | [8] 97.6% | [9] 92.4% | [10] 116% | [11] 102% | [12] 101% | [13] 98.2% | [14] 70.8% | [15] 123% | [16] 94.7% | [17] 84.8% | [19] 98.4% | [20] 102%

COc1ccc(-c2nc(SCC(C)C)nc(Nc3ccc([N+](=O)[O-])cc3)c2C#N)cc1
inactive: [1] 101% | [2] 97.1% | [3] 88.1% | [4] 88.4% | [5] 80.9% | [6] 92.6% | [7] 96.3% | [8] 99% | [9] 91.7% | [10] 107% | [11] 105% | [12] 98.5% | [13] 72% | [14] 79.7% | [15] 73% | [16] 41.7% | [18] 89.8% | [19] 78.1% | [20] 92.2%

COc1ccc(CN2C(=O)/C(=C\C(=O)c3ccc(OCCN4CCCCC4)cc3)c3ccccc32)cc1
active: [1] 7.62% | [2] 8.95% | [9] 8.81% | [19] 8.94% | [20] 3.78%
inactive: [3] 83.8% | [4] 84% | [5] 80% | [6] 81.4% | [7] 90.9% | [8] 73.5% | [10] 91.5% | [11] 97.4% | [12] 87.6% | [13] 26.3% | [14] 39.3% | [15] 113% | [16] 48.7% | [18] 88.4%

COc1ccc2cc(C(C)C(=O)Nc3ccc(S(=O)(=O)Nc4cc(C)on4)cc3)ccc2c1 (stereo not given)
inactive: [1] 93.8% | [2] 121% | [3] 99.7% | [4] 117% | [5] 98.9% | [6] 104% | [7] 110% | [8] 108% | [9] 96.2% | [10] 111% | [11] 117% | [12] 97.5% | [13] 116% | [14] 90% | [15] 103% | [16] 97.3% | [17] 86.4% | [20] 106%

O=c1oc2ccc3ccccc3c2cc1-c1ccnc2[nH]c(=S)[nH]c(=O)c12
inactive: [1] 105% | [2] 95.3% | [3] 98.9% | [4] 95% | [5] 98.5% | [6] 93% | [7] 97.8% | [8] 88.2% | [9] 93.1% | [10] 105% | [11] 104% | [12] 101% | [13] 93.1% | [14] 66.5% | [15] 143% | [16] 107% | [18] 107% | [19] 82.6% | [20] 87.4%

Oc1ccc2ccccc2c1/C=N\Nc1ccccn1
active: [3] -7.53% | [8] 0.907% | [9] -4.69% | [12] -6.82% | [14] -24.7% | [16] 6.56% | [17] -26.4% | [19] 8.91% | [20] 5.28%
inactive: [1] 28.7% | [2] 111% | [4] 27.8% | [5] 21.3% | [6] 45.1% | [7] 13.3% | [10] 38.9% | [11] 19.3% | [13] 22.4% | [15] 58.3%

Cn1cnc2nc[nH]c2c1=S
inactive: [1] 101% | [2] 94.5% | [3] 79.2% | [4] 103% | [5] 103% | [6] 86.4% | [7] 100% | [8] 98.5% | [9] 99.4% | [10] 112% | [11] 106% | [12] 113% | [13] 94.8% | [14] 71.2% | [15] 88.4% | [16] 97% | [17] 97.9% | [19] 98.7% | [20] 102%
